# Bioassay records: PubChem BioAssay, The Scripps Research Institute Molecular Screening Center
# HGIII-sPLA2 inh: human group III sPLA2 inhibitors, primary screen, biochemical, QFRET, BODIPY PC-A2 liposome substrate. QFRET BODIPY PC-A2 liposome hydrolysis, fluorescence. Group 3 secretory phospholipase A2 (Homo sapiens), Q9NZ20. AID 743126, 2013. actives 0.56% (n = 370,000). inhibition, % at 12.2 µM;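 active = inhibition above mean plus 3 SD of compounds lying within the high and low control bounds, cut at about 19% in these data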;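 note: 0% = median of test compound wells and 100% = no enzyme DMSO wells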
# Target sequence (Q9NZ20 whole entry, looked up): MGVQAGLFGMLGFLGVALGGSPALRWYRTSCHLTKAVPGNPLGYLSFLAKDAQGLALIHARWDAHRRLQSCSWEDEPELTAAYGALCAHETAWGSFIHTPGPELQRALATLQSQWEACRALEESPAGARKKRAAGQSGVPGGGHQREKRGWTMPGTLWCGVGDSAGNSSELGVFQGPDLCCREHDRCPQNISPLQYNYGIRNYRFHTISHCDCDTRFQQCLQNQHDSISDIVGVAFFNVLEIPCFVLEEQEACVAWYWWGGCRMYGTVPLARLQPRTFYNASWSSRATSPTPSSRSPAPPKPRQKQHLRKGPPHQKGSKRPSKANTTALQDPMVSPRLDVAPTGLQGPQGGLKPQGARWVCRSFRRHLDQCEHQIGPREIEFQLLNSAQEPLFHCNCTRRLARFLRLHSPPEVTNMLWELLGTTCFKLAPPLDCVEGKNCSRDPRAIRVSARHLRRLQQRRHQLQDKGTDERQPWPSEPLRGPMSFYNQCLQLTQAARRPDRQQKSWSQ
# MsrA inh: bovine MsrA enzyme inhibitors, primary screen, biochemical, absorbance, HTS; Methionine sulfoxide reductase A (Bos taurus); purified bovine MsrA, absorbance read-out; inhibition, % at 15.5 µM; actives 0.75% (n = 360,000); AID 651718, 2012;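 note: 0% = vehicle wells with enzyme and 100% = reference inhibitor wells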
# MsrA act: bovine MsrA enzyme activators, primary screen, biochemical, absorbance, HTS. Methionine sulfoxide reductase A (Bos taurus). purified bovine MsrA, absorbance read-out. activation, % at 10.6 µM. actives 0.3% (n = 360,000); in the data active = activation above about 7.5%;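 note: 0% = vehicle and 100% = reference activator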
# rCAG binder: binders of r(CAG) RNA repeats, primary screen, biochemical, fluorescence; inhibition, % at 3 µM; r(CAG) RNA repeat, TO-PRO-1 dye displacement fluorescence; AID 651821, 2012; actives 1.3% (n = 370,000);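 active = inhibition above the plate cutoff, the mean of all test compounds on that plate plus 3 SD, cut at about 35% in these data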;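 note: 0% = DMSO alone and 100% = 100 µM mitoxantrone as full dye displacement; higher means more dye released from RNA so lower well fluorescence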
# PG9 binder: binders of HIV-1 gp120 antibody PG9, primary screen, biochemical, TR-FRET. HIV-1 gp120 / PG9 antibody interaction. TR-FRET gp120-PG9 antibody binding. inhibition, % at 6.7 µM. actives 0.43% (n = 360,000). AID 624416, 2012; in the data active = inhibition above about 8.5%
# MsrA conf: bovine MsrA inhibitors, retest, confirmation, biochemical, absorbance, HTS | shares compounds with MsrA inh | purified bovine MsrA, absorbance read-out | inhibition, % at 15.5 µM | actives 41% (n = 2,300) | AID 651822, 2012;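 note: coupled to thioredoxin reductase with NADPH and selenocystamine and DMSO as substrate; 0% = vehicle only and 100% = full effect of reference inhibitor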
# rCAG binder conf: small molecules binding CAG repeat RNA – biochemical, fluorescence, confirmation | shares compounds with rCAG binder | r(CAG) RNA repeat, TO-PRO-1 dye displacement fluorescence | inhibition, % at 3 µM | actives 70% (n = 4,300);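 active = inhibition above a per-plate cutoff, the mean inhibition of sample wells plus 3 SD, cut at about 35% in these data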;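 note: loss of TO-PRO-1 fluorescence as compound displaces dye from 1x1 AA loop RNA; 0% = DMSO only wells and 100% = 100 µM mitoxantrone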
# DNA CAG counter: displacement of TO-PRO-1 from CAG DNA duplex, counter-screen for rCAG RNA repeat binder project, biochemical, fluorescence, TO-PRO-1 dye, d(CAG) DNA oligo; actives 94% (n = 4,300); d(CAG) DNA oligo TO-PRO-1 dye displacement; inhibition, % at 3 µM; shares compounds with rCAG binder;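 active = inhibition above its plate's cutoff, the mean test-well inhibition plus 3 SD, cut at about 4.8% in these data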;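 note: 0% = DNA dye mix with DMSO and 100% = 100 µM mitoxantrone; hits displace the dye from DNA and so lower well fluorescence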
# * = called active by the depositor; nt = no result given. The list is not random: actives were taken first. Their share in the collection is about 3.2%. Cut-off read from the data, not from the text of the source, unless noted: active = inhibition above about 4.5%; inactive = the rest.
SMILES,HGIII-sPLA2 inh,MsrA inh,MsrA act,rCAG binder,PG9 binder,MsrA conf,rCAG binder conf,DNA CAG counter
CCN(CC)S(=O)(=O)c1cccc(-c2n[nH]c(=S)n2/N=C/c2ccc(OC)cc2)c1,1,7.7*,-1,50*,1,4,46*,12*
O=C1c2cccc3c([N+](=O)[O-])ccc(c23)C(=O)N1CCc1ccccn1,1,-1,-6,-1,-1,nt,nt,nt
CCN(CC)c1ccc(/C=N/NC(=O)Cc2nnc(NC(=O)Nc3ccccc3)s2)cc1,-48,5.5*,-8,60*,-1,4,40*,27*
Cc1cccc(C)c1-n1cccc1/C=C1/C(=N)N2C(=NC1=O)SN=C2S(C)(=O)=O,-58,7.4*,-8,88*,-4,5.8*,85*,59*
O=C(CN1C(=O)S/C(=C\c2cccs2)C1=O)Nc1ccc(O)cc1C(=O)O,-19,5.1*,-12,68*,1,4,49*,15*
COc1ccc2cc(-c3ccccc3)c(=O)oc2c1,-1,2,-4,2,3,nt,nt,nt
COC(=O)C1CN(Cc2ccc(F)cc2)CCS(=O)(=O)N1Cc1ccc(C)cc1 (centres undefined),-6,nt,nt,0,nt,nt,nt,nt
CCCc1nc2cc(C)c(Br)c(C)n2c1Cc1ccsc1,-1,1,-2,5,-1,nt,nt,nt
CCC(C)Oc1ccc(/C=C/c2[nH]c(=O)[nH]c(=O)c2[N+](=O)[O-])cc1OC (centres undefined),-11,7.6*,-3,36*,0,4.6*,24,4.9*
CCCC(=O)N1CCC[C@]2(CC[C@@H](CCC(C)=O)O2)C1,4,nt,nt,3,nt,nt,nt,nt
Cc1cc(C)cc(NC(=O)c2sc3nc(C)cc(C)c3c2N)c1,-1,0,-4,5,9,nt,nt,nt
CC1OC(Oc2ccc3ccc(=O)oc3c2-c2c(O)ccc3cc(Oc4ccc5ccc(=O)oc5c4)c(=O)oc23)C(O)C(O)C1O (centres undefined),1,4.8*,-5,38*,-3,4,24,8.7*
CC1CCN(c2ccc(C(=O)O)cc2NS(=O)(=O)c2ccc(F)cc2)CC1,-9,nt,nt,20,nt,nt,nt,nt
CCC(=O)Nc1ccc(C(=O)n2ccc(C)n2)cc1,-4,2,-4,1,-1,nt,nt,nt
COC(=O)[C@]12C[C@H](CC(=O)N3CCN(C(=O)c4ccco4)CC3)C(=O)N(Cc3ccco3)C1=C[C@H](C(C)(C)C)O[C@@H]2C,-8,nt,nt,4,nt,nt,nt,nt
O=C(CCN1C(=O)S/C(=C/c2ccccc2)C1=O)Nc1ccc(O)c(C(=O)O)c1,-14,6.5*,0,56*,-1,4,40*,14*
O=C(CCN1C(=O)S/C(=C\c2ccccc2)C1=O)Nc1ccc(O)cc1C(=O)O,-18,4.8*,-4,46*,-3,4,33,8.4*
COCC(=O)N1CC[C@H]2[C@@H]1c1cc(-c3cccc(OC)c3)ccc1N(C)[C@H]2CO,7,nt,nt,4,nt,nt,nt,nt
COc1ccccc1OCCCOc1ccc(/C=C2\SC(=O)NC2=O)cc1OC,-18,1,-3,32,-1,nt,nt,nt
Cc1cc(-c2n[nH]c(=S)n2N=Cc2c3ccccc3cc3ccccc23)n[nH]1,11,nt,nt,11,nt,nt,nt,nt
O=C(N=Nc1c(O)[nH]c2ccccc12)c1ccccc1NS(=O)(=O)c1cccs1,-7,4.8*,-11,65*,-3,4,41*,15*
